This passage reports outcome and AC50 results from PubChem BioAssay (EPA / NIEHS).

Records with an inconclusive call do not appear. Calls of active or inactive are those of the source. How the source made its calls: active means hit-call score of the fitted dose curve at least 0.9, where 1 is the maximum; inconclusive means response in the unintended direction; inactive means score below 0.9.

The assay in a line: ACEA_ER_AUC_viability: ACEA Biosciences xCELLigence Real-Time Cell Analysis on Estrogen Receptor Agonism for Viability (AID 2283782). An outline of the steps:
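Read-out: real-time electrical impedance (RT-CES) area under curve, loss of signal taken as reduced viability, normalized to DMSO baseline. T-47D cells, charcoal-stripped serum medium, compounds up to 100 uM final, continuous exposure, 80 h.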
With `CC(C)(C)C1CCC(=O)CC1`, the compound was called inactive.
Consider `CC(Cl)COP(=O)(OCC(C)Cl)OCC(C)Cl` (centres undefined), for which the outcome was inactive.
Regarding `CC(=O)OCC=C(C)C`, the result was inactive.
With `Nc1ccc(C(=O)OCCCOC(=O)c2ccc(N)cc2)cc1`, the call was inactive.
With `CCCCNS(=O)(=O)c1ccccc1`, the compound was classed as inactive.
With `C1CNCCN1`, the compound was called inactive.
The same measure, in the same setting: next, `O=C1CCCCC1C1CCCCC1` (centres undefined): “inactive”.
A word on the AC50: it is the concentration at which the activity in the assay is half-maximal. For the compound `Oc1ccc(/C=C/c2cc(O)cc(O)c2)cc1`, the AC50 was 20.6 µM (active).
Turning to `CCCc1ccc(O)c(OC)c1`, the call was inactive.
